tim10-1 inh = growth inhibitors of tim10-1 mutant yeast, primary screen, luminescence, uHTS | 330,000 compounds, 2.2% hits | S. cerevisiae tim10-1 ts strain growth, BacTiter-Glo, 24 h | inhibition, % at 20 µM | AID 463190, 2010;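 active = inhibition of at least 40%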;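 also: mutant grown at 25 °C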
tim23-1 inh = growth inhibitors of tim23-1 mutant yeast, primary screen, luminescence, uHTS; inhibition, % at 20 µM; AID 463212, 2010; 330,000 compounds, 1.3% hits; S. cerevisiae tim23-1 growth, BacTiter-Glo luminescence, 24 h;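 active = growth inhibition of the mutant yeast at or above 50%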;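 also: temperature-sensitive mutant grown at 25 °C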
PfHsp90 set2 = growth inhibition of PfHsp90-expressing yeast, primary screen, antimalarial PfHsp90 inhibitor project, S. cerevisiae, BacTiter-Glo luminescence, single point, set 2 | BacTiter-Glo ATP, 48 h; yeast lacking PDR1 and PDR3 efflux regulators | inhibition, % at 9.4 µM | 310,000 compounds, 0.32% hits | AID 504621, 2011;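 active = every replicate shows inhibition above about 80%, whatever the replicate mean, limit read from the data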
NLRP3 yeast inh = NALP3 inflammasome inhibitors in reconstituted yeast, primary screen, luminescence, uHTS. Yeast reconstituted NLRP3/ASC/caspase-1, beta-gal luminescence, 24 h. inhibition, % at 10 µM. 330,000 compounds, 0.39% hits. AID 2825, 2010;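 active = inhibition of 50% or more; inactive = inhibition below 50%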
NALP1 yeast inh = NALP1 inflammasome inhibitors in reconstituted yeast, colorimetric, S. cerevisiae, triplicate retest; S. cerevisiae NALP1/ASC/caspase-1 growth, X-gal OD620, 72 h; inhibition, % at 10 µM; 280,000 compounds, 0.61% hits; AID 2071, 2009; in the data active = inhibition mostly above about 24%, no sharp cut-off; inactive = mostly below about 32%
TIM10 inh = growth inhibitors of isogenic TIM10 control yeast, primary screen, counter-screen for tim10-1 yeast inhibitor project, luminescence, uHTS; S. cerevisiae TIM10 strain growth, BacTiter-Glo luminescence, 24 h; inhibition, % at 10 µM; 330,000 compounds, 1.4% hits; AID 463195, 2010;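 active = inhibition of 40% or more at the single tested concentration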;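 also: wild-type TIM10 isogenic control strain grown at permissive 25 °C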
tim10-1 confirm = growth inhibitors of tim10-1 mutant yeast, confirmation, single concentration, luminescence, S. cerevisiae | shares compounds with tim10-1 inh | S. cerevisiae tim10-1 ts strain growth, BacTiter-Glo, 24 h | inhibition, % at 20 µM | 7,400 compounds, 56% hits;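 active = inhibition of yeast growth at or above a set limit in either of two repeat tests at 20 µM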;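 also: tim10-1 mutant grown at permissive 25 °C to find synthetic lethal compounds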
Hits are given with their value; i = inactive; nt = no result given. A selection: hits, their analogues and other compounds. The true share with any hit is near 4.1%.

SMILES | tim10-1 inh | tim23-1 inh | PfHsp90 set2 | NLRP3 yeast inh | NALP1 yeast inh | TIM10 inh | tim10-1 confirm
COc1ccc(OC)c(N=c2ssnc2Cl)c1 | 47 | i | nt | i | i | i | 32
CCC(=O)N1CCC2(CC1)Oc1ccc(F)cc1C(=O)C21CC(c2ccc(Cl)cc2)=NO1 (centres undefined) | i | i | i | i | i | i | nt
O=C(NCc1cccnc1)/C(=C/c1ccc(-c2cccc(Cl)c2)o1)S(=O)(=O)c1ccccc1 | 44.5 | i | i | i | i | i | 36.1
O=[N+]([O-])c1ccc(CSc2ccc(S(=O)(=O)N3CCCCC3)cn2)cc1 | i | i | i | i | nt | i | nt
Cc1ccc2[nH]c(C(=O)N3CCCC(Nc4ccc(F)cc4)C3)cc2c1 (centres undefined) | 51.4 | i | i | i | i | i | i
Cc1cc(NCCCN2CCOCC2)n2nc(C)c(-c3ccccc3)c2n1 | i | i | i | i | i | i | nt
O=C(Cn1nc(Cc2ccncc2)c2ccccc2c1=O)Nc1cccnc1Cl | i | i | i | i | nt | i | nt
CC1=C/C(=C(\c2cc(C)c(O)c(Br)c2)c2ccccc2S(=O)(=O)O)C=C(Br)C1=O | 46 | i | i | i | i | i | 44
COc1ccc(OC)c(NC(=O)Nc2ccc3c(c2)OCO3)c1 | 40 | i | i | i | i | i | i
C[C@H](CO)N1C[C@H](C)[C@@H](CN(C)Cc2ccncc2)Oc2c(NC(=O)C3CC3)cccc2C1=O | i | i | i | i | nt | i | nt
Clc1ccc(-c2nn3c(C4COc5ccccc5O4)nnc3s2)cc1 (centres undefined) | 56 | i | nt | i | i | i | 38
CC(C)(C)OC(=O)N1CCC(C(=O)Nc2cccc(C(=O)N3CCCCC3)c2)CC1 | nt | nt | i | nt | nt | nt | nt
O=C(COC(=O)c1cccc([N+](=O)[O-])c1)c1ccc2c(c1)OCO2 | i | i | nt | i | nt | i | nt
COC(=O)CNC(=O)CSc1nc2sccc2c(=O)n1-c1ccccc1 | i | i | i | i | i | i | nt
CCCc1ccc(OCC(=O)Nc2cc(S(=O)(=O)CC)ccc2O)cc1 | i | i | i | i | i | i | nt
CCn1ccnc1CN1CCc2c([nH]c3ccccc23)C1C(C)(C)C (centres undefined) | 46.7 | i | i | i | i | i | i
CC(C)(C)C1CCc2c(C(=O)N/N=C/c3cccs3)csc2C1 (centres undefined) | 47 | i | i | i | i | i | 32
CN(C)c1ccc(/C=C/c2nc3ccccc3s2)cc1 | 47 | i | i | i | i | i | 56
Cn1c(=O)n(Cc2ccc(F)cc2)c(=O)c2c1nc1n2CCCN1C1CCCCC1 | 48 | i | i | i | i | i | i
Cc1ccc(S(=O)(=O)CCC(=O)OCc2nnc(-c3ccc([N+](=O)[O-])cc3)o2)cc1 | nt | nt | i | nt | nt | nt | nt
Cc1ccccc1C(=O)OCC(=O)N(C)c1ccccc1 | 51.7 | i | i | i | i | i | 31.5
C/C(=N\NC(=S)Nc1cccc(C)c1)c1cc2ccccc2o1 | 47.4 | i | i | i | i | i | 39.3
N#CC1=C(SCC(=O)c2ccccc2)NC2=C(C(=O)CCC2)C1c1ccco1 (centres undefined) | 48.7 | i | i | i | i | i | i
CC(/C=C/c1cccc([N+](=O)[O-])c1)=N/NC(=O)c1cccnc1 | 40 | i | i | i | i | i | i
CCCC1CCC(C(=O)Nn2c(C)nc3ccccc3c2=O)CC1 (centres undefined) | 47 | i | i | i | i | i | i
COc1ccc(OC(C)C(=O)N(C)Cc2nc(-c3ccc(OC)cc3)no2)cc1 (centres undefined) | i | i | i | i | i | i | nt
CCC(=O)N1CCN(c2ccccc2NC(=S)NC(=O)c2ccco2)CC1 | i | i | i | i | i | i | nt
C=CCC(=O)NC1CC(C)(C)Cc2c1cnn2-c1ccccc1C (centres undefined) | i | i | i | i | i | i | nt
Cn1nc(-c2ccc(Cl)cc2)c2cc(C(=O)NCCN3CCOCC3)sc21 | 46 | i | i | i | i | i | i
CN(C)c1ccc(P(=O)(OCc2ccccc2)C(O)c2ccc(Br)cc2)cc1 (centres undefined) | i | i | i | i | nt | i | nt
